Screening results as filed in PubChem.
NPC1 prom act = activators of NPC1 promoter. Huh7 NPC1 promoter luciferase reporter, 24 h. Potency, µM (doses to about 9.22 µM), without a hit: top-dose activation, most hits filed as activators. hit rate 2.4% among 320,000; also: % of control where 0% means no effect; nearly all actives have a fitted effect of over 60% in size
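In 1536-well qHTS, Huh7 cells harboring an NPC1 promoter–luciferase construct received compound for 24 h; activation was quantified by luminescence following luciferase reagent addition.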
ELG1 repair inh = ELG1-dependent DNA repair inhibition; HEK293T ELG1-luciferase reporter, luminescence, 16 h; DNA damage induced by 5-fluorouridine; Potency, µM (highest dose often 46.1 µM), for inactives: at the highest dose activity change, negative = inhibition, actives largely listed as inhibitors; hit rate 2.3% among 330,000; AID 504467; also: % is scaled to controls: 0 for no effect and ±100 for the full control effect; nearly all actives have a fitted effect of over 55% in size
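HEK293T cells expressing luciferase-tagged ELG1 (2,000/well) received 5-Fluorouridine plus compound or DMSO for 16 hr at 37 °C. Luciferase was read by ONE-Glo luminescence after 30 min at room temperature.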
Rab9 promoter act = Rab9 promoter activation. Huh7 Rab9 promoter-luciferase reporter, luminescence, 24 h. Potency, µM (doses to about 9.22 µM), for the others: top-dose activation, negative = inhibition, hits mostly activators. hit rate 2.8% among 320,000. AID 485297; also: % of control where 0% means no effect; nearly all actives have a fitted effect of over 60% in size
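Cell-based reporter: Huh7 stable for Rab9 promoter-driven luciferase, plated in reduced-serum medium with 10% FBS at 1500 cells/well, compound-treated 24 h at 37 °C, luminescence read after 10 min reagent.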
ELG1 genotoxic = inducers of genotoxicity in HEK293T ELG1-luciferase cells; Potency, µM (series often up to 46 µM), inactives show at the top dose activity change, positive = activation, hits mostly activators; hit rate 1.3% among 330,000; HEK293T ELG1-luciferase reporter, luminescence, 16 h; AID 504466; also: % of control where 0% means no effect; nearly all actives have a fitted effect of over 60% in size
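Genotoxicity was scored as increased ELG1-luciferase reporter signal, measured by ONE-Glo luminescence (30 min, room temperature). Compound or vehicle exposure of the HEK293T reporter cells lasted 16 hr at 37°C.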
FLuc modulator = counter-screen for miR-21 project: firefly luciferase inhibitors or activators | purified FLuc, Km substrates, luminescence inhibition | Potency, µM (highest dose often 57.5 µM), without a hit: top-dose activity change, negative = inhibition, most hits filed as inhibitors | hit rate 6.9% among 360,000 | P08659;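 also: plate controls were vehicle for no effect and reference inhibitor for full effect; nearly all actives have a fitted effect of over 55% in size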
Target sequence (P08659 whole entry, looked up): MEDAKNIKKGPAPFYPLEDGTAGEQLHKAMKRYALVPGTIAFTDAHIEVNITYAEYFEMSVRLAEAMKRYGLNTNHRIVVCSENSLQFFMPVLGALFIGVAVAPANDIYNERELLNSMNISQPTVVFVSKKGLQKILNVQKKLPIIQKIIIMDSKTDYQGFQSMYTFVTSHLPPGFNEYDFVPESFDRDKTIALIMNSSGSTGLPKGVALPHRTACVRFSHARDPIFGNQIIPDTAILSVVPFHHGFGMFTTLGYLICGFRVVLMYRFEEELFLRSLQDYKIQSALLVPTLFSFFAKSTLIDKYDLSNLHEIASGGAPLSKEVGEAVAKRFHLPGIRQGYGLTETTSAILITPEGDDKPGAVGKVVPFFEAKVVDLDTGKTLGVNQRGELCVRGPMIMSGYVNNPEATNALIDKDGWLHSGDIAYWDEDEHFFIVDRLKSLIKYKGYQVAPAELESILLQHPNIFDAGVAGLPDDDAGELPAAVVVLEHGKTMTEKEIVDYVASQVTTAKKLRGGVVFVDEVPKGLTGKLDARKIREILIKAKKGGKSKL
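Purified P. pyralis luciferase (10nM final) with 10uM D-luciferin and 10uM ATP (Km levels) in 50mM Tris acetate pH 7.5, 10mM Mg acetate, 0.01% Tween-20, 0.05% BSA; qHTS 6-point titration, ~60 µM downward; luminescence read.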
SMN2 splice up = SMN2 splice variant enhancement. HEK293 SMN2-luciferase splicing reporter, luminescence, 30-36 h. Potency, µM (titrated, usually from 46.1 µM), for the others: at the highest dose activity change, positive = activation, hits mostly activators. hit rate 2.8% among 210,000. AID 1458; also: % of control where 0% means no effect; nearly all actives have a fitted effect of over 55% in size
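qHTS luciferase splicing reporter: luminescence rises when SMN2 exon 7 is included in transfected HEK293 cells. Compound exposure lasted 30-36 h at 37C, with 4.5 mM final sodium butyrate as control, followed by a ONE-Glo read.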
The depositor's hits bear a star; ? = inconclusive; / = not tested or not shown. Only some compounds are listed: those with a hit (about 9.2% of all), similar ones and a draw of the others. Calls follow the shape of the dose curve; as a rule, active = well fitted curve in the direction sought with a large enough effect; inconclusive = small, poorly fitted or top-dose-only effect, or another doubt; inactive = no such curve, though single readings can be large; an effect the other way counts as inactive or inconclusive. Potency is read from the fitted curve at half-maximal effect.

SMILES	NPC1 prom act	ELG1 repair inh	Rab9 promoter act	ELG1 genotoxic	FLuc modulator	SMN2 splice up
O=C(NC(=S)Nc1ccc2ncccc2c1)c1ccccc1	2.82µM*	?	2.24µM*	?	?	?
Cc1cccc(N2CCN(C(=O)CCNS(=O)(=O)c3ccc4c(c3)CCC(=O)N4)CC2)c1C	-2.0%	11.2µM*	-13.1%	-15.4%	2.7%	-82.7%
Cc1ccccc1NS(=O)(=O)c1ccc(OCC(=O)NCc2ccccn2)cc1	0.3%	3.1%	-1.6%	0.4%	0.5%	-1.3%
COC(=O)c1ccc(N/C=C/C(=O)c2ccccc2)cc1	?	?	0.501µM*	?	0.601µM*	/
COCCn1c(SCC(=O)Nc2ccc(C(F)(F)F)cc2)nc2c([nH]c3ccccc32)c1=O	/	/	/	/	-0.3%	/
CC(C)CC(=O)Nc1ccccc1OCc1cc(=O)n2ccccc2n1	/	/	/	/	-6.0%	/
CN1CCN(C(=O)/C=C/c2ccc(Cl)cc2)CC1	5.7%	?	-6.3%	3.3%	-9.8%	/
Cc1noc(C)c1COC(=O)c1cccc(S(=O)(=O)N2CCOCC2)c1	1.5%	-1.2%	-2.4%	1.0%	-4.3%	/
Cc1ccc(NC(=O)CN2C(=O)S/C(=C\c3ccc(-c4cccc(C(=O)O)c4C)o3)C2=O)cc1C	-0.1%	-4.4%	-3.6%	0.5%	?	18.3%
CC(C)c1cc(N2CCOCC2)n2ncc(-c3ccccc3)c2n1	2.4%	11.1%	1.8%	2.2%	-3.8%	/
O=C(CNC(=O)c1ccc(Br)o1)NCc1ccc(Cl)cc1Cl	-4.1%	11.6%	-5.2%	11.1%	-14.3%	/
O=C(COc1ccc(Br)cc1)N1CCc2ccccc21	?	?	2.82µM*	?	9.53µM*	/
Cc1ccc(-c2nn(-c3ccccc3)cc2/C=C/C(=O)O)o1	-1.6%	?	-0.6%	2.3%	23.9µM*	1.5%
COc1ccccc1C(=O)NCCC(=O)Nc1nc2ccccc2[nH]1	2.3%	?	-2.0%	23.1µM*	-14.4%	/
CCc1cccc(NC(=O)CCc2c(C)nc3c(-c4ccccc4)c(C)nn3c2C)c1	/	/	/	/	?	5.3%
COc1ccc(CCC(=O)NCc2ccc3c(c2)CCN3C(=O)c2cccc(C)c2)cc1	/	/	/	/	-1.1%	/
Cc1ccc(CNC(=O)c2cnn(-c3cccc(C)c3)c2C2CCN(C(=O)OC(C)(C)C)CC2)cc1	/	/	/	/	-1.4%	/
N/C(=N\OC(=O)c1ccc([N+](=O)[O-])cc1)c1ccc(Br)cc1	8.4%	?	3.0%	?	?	/
O=C1c2ccccc2CCC1C(O)c1ccccn1 (stereo not given)	6.4%	?	9.6%	-2.5%	15.1µM*	/
C/C(=N\NC(=O)c1cccc(N/N=C(\C)c2cc(O)ccc2O)c1)c1cc(O)ccc1O	-18.3%	16.4µM*	-34.9%	-15.5%	12µM*	-56.1%
O=C(CCNC(=O)c1ccccc1Cl)Nc1nc2ccccc2[nH]1	/	16.5%	/	-1.0%	/	/
O=C(Nc1nc(-c2ccccn2)cs1)c1ccc([N+](=O)[O-])o1	0.7%	?	-31.5%	5.9%	?	/
O=C(NCc1ccccc1Cl)c1ccc(CSCc2ccccc2Cl)o1	/	/	/	/	-15.7%	/
Cc1cccc(C(=O)NCC(c2ccc3c(c2)OCO3)N2CCN(c3ccccc3F)CC2)c1 (stereo not given)	/	/	/	/	-14.0%	/
CCCCn1c(=S)[nH]c2ccc(N3CCOCC3)cc2c1=O	14.3%	-24.2%	0.1%	-6.2%	-10.4%	-9.3%
SMILES	NPC1 prom act	ELG1 repair inh	Rab9 promoter act	ELG1 genotoxic	FLuc modulator	SMN2 splice up
COc1ccc(CNC(=O)CN(c2ccc(C)cc2)S(=O)(=O)c2c(C)nn(C)c2C)cc1	-1.7%	11.8%	3.1%	0.2%	2.4%	/
COC(=O)c1c(C)oc2ccc(N(C(=O)c3ccncc3)S(=O)(=O)c3c(C)cc(C)cc3C)cc12	/	/	/	/	-7.3%	-37.5%
Cc1ccc2c(c1)N(CC(=O)OC(CC(C)C)C(=O)NC1CCCC1)C(=O)CO2 (stereo not given)	12.4%	20.6µM*	4.3%	-10.5%	-3.3%	-15.0%
O=C(COc1ccc(NC(=O)c2ccccc2)cc1)c1ccccc1	?	14.4%	14.7%	3.8%	2.13µM*	/
O=C(NCC1CCCO1)c1cccc(Oc2ccccc2)c1 (stereo not given)	21.3%	?	?	?	16.9µM*	/
CNc1nc(-c2ccc3c(c2)CCN3C(=O)c2cccc(F)c2)cs1	?	?	2µM*	-0.5%	4.78µM*	/
O=c1cc(-c2ccccc2)[nH]n1-c1nc2ccccc2[nH]1	3.7%	?	-1.9%	?	19µM*	3.4%
CCOc1ccc(C(=O)Nc2cc(C)ccn2)cc1	0.708µM*	?	0.316µM*	-9.6%	1.35µM*	?
Cc1ccc(C(=O)O/N=C(\N)c2cccc([N+](=O)[O-])c2)cc1	3.55µM*	?	3.55µM*	?	0.19µM*	19.7%
CCc1cc2c(=O)c(-c3cscn3)coc2cc1OC	3.55µM*	?	2µM*	?	1.69µM*	12.6µM*
Fc1ccc(/C=N/NC(=S)Nc2cccnc2)cc1F	6.6%	?	1.5%	-2.3%	-2.6%	-11.0%
O=C(COc1ccccc1)Nc1nc2ccccc2[nH]1	?	?	3.55µM*	4.47µM*	12µM*	?
Cc1ccc(C(=O)Cn2cnc3ccccc3c2=O)cc1C	/	/	/	/	19µM*	?
O=C(CSc1nnc(SCc2ccccc2)s1)N/N=C/c1c(Cl)cccc1Cl	6.9%	11.0%	-1.0%	1.3%	?	-4.7%
CCOc1ccccc1NC(=O)c1c(NC(=O)C(C)Oc2ccc(Cl)cc2)sc2c1CCCCC2 (stereo not given)	/	/	/	/	3.1%	9.9%
CCCCNC(=O)Nc1ccccn1	0.0%	10.9%	-0.6%	0.2%	-2.5%	5.01µM*
CCOc1cc2sc(N3CCC(C(=O)Nc4ccc(C(C)C)cc4)CC3)nc2cc1Br	/	/	/	/	21.3µM*	14.1µM*
Cc1ccccc1OCC(O)CN1C(=O)c2ccccc2C1=O (stereo not given)	2.6%	18.5%	4.2%	9.0%	13.5µM*	/
COc1ccc(NC(=O)C2CCC2)cc1S(=O)(=O)N1CCOCC1	-1.6%	15.2%	-3.2%	-1.1%	2.8%	/
COc1ccc(C(=O)Nn2cnc3ccccc3c2=O)c(OC)c1	2.24µM*	?	2.51µM*	?	?	14.1µM*
Cc1ccc(C(=O)NCC(=O)OCC(=O)c2ccccc2)s1	-1.1%	15.8%	4.3%	-2.3%	/	/
